PLK1 PBD inh = qHTS for Inhibitors of PLK1-PDB (polo-like kinase 1 - polo-box domain): Primary Screen. Serine/threonine-protein kinase PLK1 (Homo sapiens), P53350. Plk1 PBD binding of FITC phosphopeptide, fluorescence polarization. Potency, µM, for inactives: max response, negative = inhibition, usual class: inhibitors. hit rate 2.8% among 360,000; note: series mostly up to about 57 µM; nearly all actives have a fitted effect of over 65% in size
VDR inh = Inhibitors of the vitamin D receptor (VDR): qHTS; VDR-SRC2-3 peptide fluorescence polarization, 2 h; Potency, µM, for the others: max response, negative = inhibition, usual class: inhibitors; AID 504847, 2011; Vitamin D3 receptor (Homo sapiens), P11473; hit rate 0.93% among 400,000
Target sequence (P11473 whole entry, looked up): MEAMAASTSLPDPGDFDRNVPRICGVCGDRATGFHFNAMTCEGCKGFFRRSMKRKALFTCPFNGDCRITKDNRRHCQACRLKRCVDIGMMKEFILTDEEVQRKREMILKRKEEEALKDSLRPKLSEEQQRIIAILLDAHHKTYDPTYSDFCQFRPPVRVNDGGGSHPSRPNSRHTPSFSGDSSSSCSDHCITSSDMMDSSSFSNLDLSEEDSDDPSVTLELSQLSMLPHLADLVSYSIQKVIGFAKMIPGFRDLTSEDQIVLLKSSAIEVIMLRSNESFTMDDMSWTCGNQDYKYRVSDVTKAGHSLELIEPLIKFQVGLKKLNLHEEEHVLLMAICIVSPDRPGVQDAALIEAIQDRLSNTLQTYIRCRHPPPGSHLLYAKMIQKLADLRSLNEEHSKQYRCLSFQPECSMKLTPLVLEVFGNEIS
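Measured by FP: displacement of SRC2-3 coactivator peptide from VDR by library compounds, following a two-hour ambient incubation.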
TDP1 block = qHTS Assay for Inhibitors of Tyrosyl-DNA Phosphodiesterase (TDP1) | Tyrosyl-DNA phosphodiesterase 1 (Homo sapiens), Q9NUW8 | recombinant TDP1, AlphaScreen DNA substrate cleavage | Potency, µM (doses to about 130 µM), without a hit: top-dose activity change, negative = inhibition, actives largely listed as inhibitors | hit rate 0.28% among 350,000; note: nearly all actives have a fitted effect of over 40% in size
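Recombinant human Tdp1 (E. coli-expressed, 1 nM final) preincubated with compounds 15 min at room temperature, then 5'-biotin/3'-phosphotyrosine-FITC DNA substrate (15 nM final) added for 5 min. AlphaScreen beads (10 ug/ml final) added 10 min; cleavage lowers signal.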
DT40 TDP1 CPT = qHTS for Inhibitors of human tyrosyl-DNA phosphodiesterase 1 (TDP1): qHTS in cells in presence of CPT; chicken DT40 Tdp1-/-;hTDP1 cells + 20 nM CPT, ATP luminescence, 48 h; Potency, µM (doses to about 46.2 µM), for inactives: at the top dose activity change, negative = growth inhibition, most hits filed as inhibitors; hit rate 12% among 420,000; note: nearly all actives have a fitted effect of over 55% in size
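Chicken DT40 Tdp1-/- cells complemented with human TDP1, 400 cells/well, exposed to compounds plus 20 nM camptothecin for at least 48 h at 37 C; viability read as ATP content by CellTiter-Glo luminescence.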
KAT2A inh = qHTS Assay for Inhibitors of GCN5L2. hit rate 0.21% among 390,000. AID 504327, 2011. Potency, µM (titrated, usually from 58.9 µM), inactives show at the highest dose activity change, negative = inhibition, most hits filed as inhibitors. GCN5L2 HAT assay, ThioGlo1 CoA-SH fluorescence
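Titration-based screen in which CoA formation is detected via maleimide probe ThioGlo1 (50uM) turning fluorescent on thiol reaction; substrates H3(1-25) 75uM and acetyl-CoA 70uM, GCN5L2 20nM, 20 min incubation at room temperature.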
TDP1 cell noCPT = qHTS for Inhibitors of human tyrosyl-DNA phosphodiesterase 1 (TDP1): qHTS in cells in absence of CPT. hit rate 15% among 420,000. Potency, µM (titrated, usually from 46.2 µM), for inactives: at the highest dose activity change, negative = growth inhibition, hits mostly inhibitors. DT40 Tdp1-/- hTDP1 cells, no CPT, ATP luminescence, 48 h. AID 686978, 2013; note: nearly all actives have a fitted effect of over 55% in size
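Growth of hTDP1-complemented DT40 Tdp1-knockout cells is measured by ATP luminescence after at least 48 hr compound exposure at 37 °C, with DMSO substituting for the 20 nM CPT used in the parallel screen.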
The depositor's hits bear a star; u = inconclusive; x = no result given; [ ] = remark or other dose. The list is not random: actives were taken first. Their share in the collection is about 18%. Calls come from the whole dose curve; as a rule, active = well fitted curve in the direction sought with a large enough effect; inconclusive = small, poorly fitted or top-dose-only effect, or another doubt; inactive = no such curve, though single readings can be large; an effect the other way counts as inactive or inconclusive. % is set by controls: 0 for no effect and ±100 for the full control effect; potency is the fitted concentration of half-maximal effect.

SMILES	PLK1 PBD inh	VDR inh	TDP1 block	DT40 TDP1 CPT	KAT2A inh	TDP1 cell noCPT
Cc1cccc(NC2=NC(C)(C)N=C(N)N2)c1C	4%	25µM*	4%	12%	4%	-5%
CCOc1ccc(CNC(=O)c2sc3ncnc(N(C)C4CCCCC4)c3c2C)cc1	x	9%	2%	16µM*	-3%	u
O=c1c(O[C@@H]2O[C@H](CO)[C@@H](O)[C@H](O)[C@H]2O)c(-c2ccc(O)c(O)c2)oc2cc(O)cc(O)c12	x	x	3%	x	-20%	x
CCN(CC)CCOC(=O)c1ccc(NC(=O)c2cc3cccc(OC)c3oc2=O)cc1	x	8%	9%	21µM*	1%	u
COc1ncc2ncc(=O)n(C)c2n1	x	-6%	x	-4%	-16%	1%
CC(=O)c1ccc(NS(=O)(=O)c2ccc(-c3cnc(C4CC4)o3)cc2)cc1	6%	6%	3%	-29%	-19%	u
O=C(N/N=C/c1ccc(N2CCOCC2)cc1)c1ccncc1	-5%	-16%	1%	-21%	-7%	-23%
Cc1ccc(SC(CC(=O)c2ccc(C)cc2)C(=O)O)cc1 (stereo not given)	u	20µM*	1%	u	-4%	u
Cc1cccc(-c2ccc3[nH]c4c(c3c2)CCN2C[C@@H]([C@H](C)O)[C@@H](N(C)C(=O)NC3CCCCC3)C[C@@H]42)c1	-3%	x	x	13µM*	x	u
COC(=O)[C@H](CC(C)C)N1Cc2cc(OC)cc(OC)c2-c2ccccc2S1(=O)=O	-19%	-20%	0%[56.1 µM]	u	-4%	16µM*
COc1cc(/C=C2/C(=N)N3C(=NC2=O)SN=C3S(C)(=O)=O)ccc1OS(=O)(=O)c1ccccc1	x	x	-9%	x	-30%	x
NS(=O)(=O)c1ccc(CCNS(=O)(=O)c2ccc(Cl)nc2)cc1	4%	0%	4%	-14%	4%	19%
CCOC(=O)[C@@H]1CCN(Cc2ccccc2)C[C@H]1c1ccccc1	-2%	-16%	-2%	u	-10%	23µM*
Cc1nc(SCC(=O)NCc2ccco2)c2oc3ccccc3c2n1	-5%	-7%	-2%	-2%	-1%	-15%
COc1ccc(NC(=O)CCc2nc3c(C)nn(-c4ccc(C)cc4)c3n(C)c2=O)c(OC)c1	x	14%	-6%	-5%	4%	-19%
CCOC(=O)C(=NC1CCS(=O)(=O)C1)NNc1ccccc1Cl (stereo not given)	27µM*	-26%	9%	-13%	25%	7%
COC(=O)[C@@]12C[C@@H](CC(=O)N3CCC(c4ccccc4)CC3)C(=O)N(Cc3ccc4c(c3)OCO4)C1=CCC(C)(C)C2	1%	x	x	u	x	u
CC1=C(C(=O)Nc2ccc(Cl)cc2)C(c2ccccc2F)n2nc(SCc3cccc(Cl)c3)nc2N1 (stereo not given)	x	-23%	0%	u	-8%	23µM*
COc1ccc(CCNC(=O)C2(C)CCC(=O)N2Cc2ccc(C)cc2)cc1OC (stereo not given)	2%	10%	x	2%	1%	27%
CCCCCCCCCCCCCCCC[n+]1ccc(C)cc1	x	x	x	0.89µM*	x	0.5µM*
CC(=O)c1cc(F)c(N2CCN(C(=O)COc3ccccc3F)CC2)cc1C	u	8%	-2%	21µM*	2%	16µM*
CCOC(=O)Nc1sc2c(c1C(N)=O)CCC(C)C2 (stereo not given)	-13%	8%	3%	-14%	-4%	5%
COc1ccc(/C=C/C(=O)NC(=S)Nc2ccc(C(=O)O)cc2)cc1	-19%	-10%	89µM*	-12%	-11%	3%
CCc1ccc(C(C)(O)C(CN2CCOCC2)c2ccccc2)cc1 (stereo not given)	-7%	-11%	x	21µM*	u	21µM*
CCCCc1ccc(NC(=O)COc2cccc3c(=O)n(C)ccc23)cc1	x	0%	0%	13µM*	-14%	18µM*
SMILES	PLK1 PBD inh	VDR inh	TDP1 block	DT40 TDP1 CPT	KAT2A inh	TDP1 cell noCPT
Nc1ncnc2c1ncn2[C@@H]1O[C@H](COP(=O)(O)OP(=O)(O)OP(=O)(O)OP(=O)(O)OC[C@@H]2O[C@H](n3cnc4c(N)ncnc43)[C@@H](O)[C@@H]2O)[C@H](O)[C@H]1O	x	x	-15%[56.1 µM]	x	x	x
COCCN1C(=O)CCC1(C)C(=O)Nc1c(C)cccc1C (stereo not given)	-7%	x	x	-8%	x	11%
CCOC(=O)Cc1csc(NC(=O)CC)n1	-8%	-3%	0%	8%	0%	-3%
COc1ccc(Cl)cc1NC(=O)C(C)N1CCN(C/C=C/c2ccccc2)CC1 (stereo not given)	-7%	-19%	0%	u	-3%	21µM*
Cc1nc(Nc2cccc(O)c2)c2c3c(sc2n1)CCC3	-14%	7%	x	18µM*	-6%	21µM*
Cc1ccc2nc(Cl)c3cc(C(=O)NCCCN4CCC(C)CC4)sc3c2c1	x	-12%	-1%	u	1%	u
CCC1S/C(=N/N=C/c2cccs2)NC1=O (stereo not given)	-11%	-13%	3%	-1%	-2%	u
O=C(NCC1CCCO1)C1CCCN1C(=O)Nc1ccc(Cl)c(Cl)c1 (stereo not given)	1%	-4%	3%	-3%	0%	7%
COCCNC(=O)C1(C)CCCN(C(=O)c2ccc3c(c2)CCO3)C1 (stereo not given)	-11%	x	x	-3%	x	-14%
CC(=O)N1CCOc2cc(S(=O)(=O)Nc3c(C)cccc3C(C)C)c(Cl)cc21	x	3%	8.9µM*	u	-5%	u
CSc1ccc(CCNC(=O)CCn2c(=O)c3cccn3c3ccc(F)cc32)cc1	x	16%	-1%	u	-11%	u
Cc1cc(-c2ccccc2)nc(Nc2nc3c(C)cccc3c(=O)[nH]2)n1	-19%	-14%	x	u	x	u
CCc1nc2ccc(C(=O)NCCN3CCOCC3)cn2c1N(C)Cc1ccc(OC)cc1	-8%	x	x	u	x	23µM*
